Pol beta inh = qHTS Assay for Inhibitors of DNA Polymerase Beta | P06746 | Pol beta primer extension/strand displacement, fluorescence kinetic | Potency, µM (series often up to 114 µM), usual class: inhibitors | hit rate 1.3% among 340,000
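Preincubation: enzyme (10 nM) with compound, 15 min, RT. Reaction: substrate added to 50 nM final. Reads: 0 and 10 min. Analysis: normalized, Hill fit.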
Pol kappa inh-1 = qHTS for Inhibitors of Polymerase Kappa | AID 588579, 2011 | Potency, µM (top dose mostly 107 µM), most hits filed as inhibitors | hit rate 0.53% among 400,000 | purified Pol kappa, fluorescent DNA synthesis assay, 10 min | DNA polymerase kappa (Homo sapiens), Q9UBT6
Target sequence (Q9UBT6 whole entry, looked up): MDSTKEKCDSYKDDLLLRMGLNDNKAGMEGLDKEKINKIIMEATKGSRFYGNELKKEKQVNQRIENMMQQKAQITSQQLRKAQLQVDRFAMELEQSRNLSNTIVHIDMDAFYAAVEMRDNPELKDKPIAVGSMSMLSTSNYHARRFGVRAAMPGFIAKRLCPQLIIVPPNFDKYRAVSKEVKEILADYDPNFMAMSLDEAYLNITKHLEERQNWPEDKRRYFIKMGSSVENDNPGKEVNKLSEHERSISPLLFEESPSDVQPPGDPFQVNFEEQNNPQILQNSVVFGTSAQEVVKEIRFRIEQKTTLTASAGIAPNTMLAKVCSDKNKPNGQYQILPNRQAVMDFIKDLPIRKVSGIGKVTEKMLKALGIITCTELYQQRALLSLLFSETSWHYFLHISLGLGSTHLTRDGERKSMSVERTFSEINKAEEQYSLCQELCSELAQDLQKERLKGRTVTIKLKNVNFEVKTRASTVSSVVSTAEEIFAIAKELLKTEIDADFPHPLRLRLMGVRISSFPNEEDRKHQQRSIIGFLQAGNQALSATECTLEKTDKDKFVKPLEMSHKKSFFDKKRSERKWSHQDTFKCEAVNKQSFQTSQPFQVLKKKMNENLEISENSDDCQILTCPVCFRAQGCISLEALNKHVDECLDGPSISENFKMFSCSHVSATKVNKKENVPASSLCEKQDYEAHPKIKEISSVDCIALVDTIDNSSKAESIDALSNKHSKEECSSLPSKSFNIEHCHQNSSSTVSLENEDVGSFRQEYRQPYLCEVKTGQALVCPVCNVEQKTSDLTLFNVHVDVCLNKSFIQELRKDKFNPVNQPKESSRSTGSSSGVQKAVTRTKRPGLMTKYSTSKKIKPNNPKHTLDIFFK
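Here, compound and 10 nM enzyme are combined for 15 min at room temperature; adding 50 nM substrate (final) starts DNA synthesis, tracked by fluorescence at 0 and 10 min against buffer-only wells.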
Pol eta inh-1 = qHTS for Inhibitors of Polymerase Eta | DNA polymerase eta (Homo sapiens), Q9Y253 | recombinant Pol eta, fluorescent DNA replication assay | Potency, µM (doses to about 114 µM), most hits filed as inhibitors | hit rate 1.2% among 390,000
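Fluorescent replication assay: 50 nM final substrate added after a 15 min room-temperature compound preincubation with 10 nM enzyme. Signal taken at 0 min and again at 10 min.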
FEN1 inh = qHTS Assay for the Inhibitors of Human Flap endonuclease 1 (FEN1); Recombinant FEN1 flap cleavage, fluorescence, 15 min; Potency, µM (series often up to 114 µM), usual class: inhibitors; hit rate 0.35% among 390,000; P39748; also: nearly all actives have a fitted effect of over 65% in size
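Recombinant FEN1 (10 nM) was preincubated with pin-transferred compounds for 15 min at room temperature, then flap DNA substrate (50 nM final) was added. Plates were read at 0 and 15 min, and normalized concentration–response data were fitted to a four-parameter Hill equation.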
Pol iota inh = qHTS for Inhibitors of Polymerase Iota; DNA polymerase iota (Homo sapiens), Q9UNA4; Pol iota fluorescent replication assay, 10 min; Potency, µM (series often up to 115 µM), hits mostly inhibitors; hit rate 1% among 390,000; AID 588590, 2011
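Pol iota at 10 nM preincubated 15 min with compounds at room temperature; reaction started with fluorescent substrate, 50 nM final. Fluorescence read kinetically at 0 and 10 min; buffer-only wells as negative control.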
WRN helicase inh = qHTS for Inhibitors of WRN Helicase; Bifunctional 3'-5' exonuclease/ATP-dependent helicase WRN (Homo sapiens), Q14191; WRN helicase unwinding, fluorescent forked duplex, kinetic; Potency, µM (doses to about 114 µM), actives largely listed as inhibitors; hit rate 0.46% among 360,000; also: nearly all actives have a fitted effect of over 55% in size
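Screening of the MLSMR collection measured strand separation of a quenched forked DNA duplex (100 nM) by 20 nM WRN with 2 mM ATP, all final. Compounds were preincubated with enzyme 15 min at room temperature.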
GALK inh confirm = Confirmation Assay for Inhibitors of Human Galactokinase (GALK) | shares compounds with Pol eta inh-1 | purified GALK, Kinase-Glo ATP depletion luminescence | Potency, µM (series often up to 115 µM), hits mostly inhibitors | hit rate 70% among 150
GALK redox cs = Confirmatory Assay for Inhibitors of Human Galactokinase (GALK): Phenol-HRP redox assay counterscreen; shares compounds with Pol eta inh-1; Phenol red-HRP H2O2 redox cycling, absorbance 600 nm; Potency, µM (highest dose often 115 µM), actives largely listed as inhibitors; hit rate 40% among 150; AID 2035, 2009
HEK293 tox = Secondary Assay for Inhibitors of Human Galactokinase (GALK): HEK-293 Cell Viability Assay; shares compounds with Pol eta inh-1; HEK-293 viability, ATP luminescence (CellTiter-Glo), 24/48 h; Potency, µM (highest dose often 46.1 µM), usual class: inhibitors; hit rate 10% among 170
Pol kappa inh-2 = qHTS for Inhibitors of Polymerase Kappa: Confirmatory Assay for Cherry-picked Compounds | shares compounds with Pol eta inh-1 | purified Pol-kappa, fluorescent strand-displacement substrate | Potency, µM, most hits filed as inhibitors | hit rate 76% among 920 | AID 720501, 2013
Pol eta inh-2 = qHTS for Inhibitors of Polymerase Eta: Confirmatory Assay for Cherry-picked Compounds | shares compounds with Pol eta inh-1 | Pol eta primer extension, TAMRA/BHQ fluorescence, 10 min | Potency, µM, usual class: inhibitors | hit rate 64% among 2,600 | AID 720502, 2013
Each line names hits and unclear results; the compound was inactive in the other large screens (follow-up assays come after a bar, where shown). An excerpt weighted towards active compounds, which were near 2.4% of everything screened. Calls follow the shape of the dose curve; as a rule, active = well fitted curve in the direction sought with a large enough effect; inconclusive = small, poorly fitted or top-dose-only effect, or another doubt; inactive = no such curve, though single readings can be large; an effect the other way counts as inactive or inconclusive.

COc1ccc(-c2nn(CCC(=O)O)cc2/C=C2\SC(N)=NC2=O)cc1	Pol kappa inh-1 79.4µM, Pol eta inh-1 5.62µM, WRN helicase inh inconclusive | Pol kappa inh-2 21.2 | Pol eta inh-2 26.9
O=C(O)CCCC(=O)Nc1ccc(N2CCCC2)cc1	Pol kappa inh-1 35.5µM, Pol eta inh-1 12.6µM, Pol iota inh inconclusive | Pol eta inh-2 47.8
Cc1ccccc1NS(=O)(=O)c1ccc2[nH]cc(C(=O)NC(C)c3ccccc3)c(=O)c2c1 (stereo not drawn)	Pol beta inh 40µM, Pol eta inh-1 25µM, Pol iota inh inconclusive (no result: WRN helicase inh) | Pol eta inh-2 inconclusive
O=C(CCc1nc2ccccc2c(=O)[nH]1)Nc1ccc(F)c([N+](=O)[O-])c1	Pol beta inh inconclusive, Pol eta inh-1 inconclusive | Pol eta inh-2 67.5
NC1=NC(=O)/C(=C/c2cn(CCC(=O)O)nc2-c2ccc(Cl)cc2)S1	Pol eta inh-1 14.1µM, WRN helicase inh inconclusive | Pol kappa inh-2 16.8
O=C1CCCC2=C1C(c1ccc(Cl)cc1)N=C(Nc1nc3ccccc3o1)N2 (stereo not drawn)	none (no result: Pol beta inh, Pol eta inh-1, WRN helicase inh) | HEK293 tox inactive
Cc1ccc2c(CC(=O)OCC(=O)N(CC(C)C)c3c(N)n(Cc4ccccc4)c(=O)[nH]c3=O)coc2c1	Pol kappa inh-1 inconclusive, Pol eta inh-1 20µM, Pol iota inh 25.1µM (no result: Pol beta inh) | Pol eta inh-2 37.9
Cc1ccc(C(=O)N2C3C=CC(C3)C2(C(F)(F)F)C(F)(F)F)cc1 (stereo not drawn)	none
O=C(COC(=O)c1ccccc1C(=O)c1ccc(Cl)c([N+](=O)[O-])c1)NC1CC1	none
N#CCCn1c(=O)c(-c2ccc(F)cc2)nc2cnc(Oc3cccc(Cl)c3)nc21	none (no result: Pol beta inh, Pol eta inh-1, FEN1 inh, Pol iota inh, WRN helicase inh)
O=C(O)C1CC=CCC1C(=O)N1CCc2ccccc21 (stereo not drawn)	Pol beta inh 20µM, Pol kappa inh-1 inconclusive, Pol eta inh-1 inconclusive | Pol eta inh-2 inconclusive
Nc1ncnc2c1nc(Sc1ccc(Cl)cc1)n2[C@H]1O[C@@H]2COP(=O)(O)O[C@H]2[C@@H]1O	none (no result: Pol kappa inh-1, FEN1 inh, WRN helicase inh)
NCCCC[C@@H]1NC(=O)c2cc([N+](=O)[O-])cc(F)c2NCCCC[C@@H](C(N)=O)NC(=O)CNC1=O	FEN1 inh inconclusive
N#C/C(=C/c1ccc(-c2ccc(C(=O)O)c(Cl)c2)o1)C(=O)NCC1CCCO1 (stereo not drawn)	Pol beta inh inconclusive, Pol kappa inh-1 inconclusive, Pol eta inh-1 10µM, Pol iota inh inconclusive | Pol eta inh-2 inconclusive
O=C(Nc1ccccc1OCc1cc(=O)n2ccccc2n1)Nc1ccccc1C(F)(F)F	none (no result: WRN helicase inh)

Screening data (PubChem)
